According to a collection of fitness landscapes (doi:10.1016/j.celrep.2020.107928):
The full ranking holds about 81,000 sequences; the median of “one-hybrid fitness for binding parS DNA” is about -0.17, and the highest 2% start at about 0.51. Only a selection was taken, and the highest values are over-represented in it overall.

B1: Caulobacter ParB omega fusion; a variant is named by its letters at X, in order, B8GW30 (parent)
chain: MESVVVGEPGMSEGRRGLGRGLSALLGEVDAAPAQAPGEQLGGSREAPIEILQRNPDQPRRTFREEDLEDLSNSIREKGVLQPILVRPSPDTAGEYQIVAGERAWRAAQRAGLKTVPIMVRELDDLAVLEIGIIENVQRADLNVLEEALSYKVLMEKFERTQENIAQTIGKSXSHVANXMRLLXLPDEVQSYLVSGELTAXHARAIAAAADPVALAKQIIEGGLSVRETEALARKAPNLSAGKSKGGRPPRVKDTDTQALESDLSSVLGLDVSIDHRGSTGTLTITYATLEQLDDLCNRLTRGI

Variants of: B1
Assay: one-hybrid fitness for binding parS DNA (scaled: cognate 1, non-cognate 0); higher = stronger binding
Conditions: with parS DNA site
In short: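 Fitness here means the log change in variant-to-wild-type read ratio between plasmids sequenced before and after selection. That scale was set so cognate equals 1 and non-cognate equals 0. The selection was a bacterial one-hybrid screen of Caulobacter ParB libraries, four specificity codons randomised, in E. coli USO carrying a HIS3 reporter with the site 19 bp from the promoter, grown 48 hours at 37°C on M9-minus-histidine with 0.1 mM IPTG and 5 mM 3-AT.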

| Variant | one-hybrid fitness for binding parS DNA |
| --- | --- |
| NIPL | ≤ 0.2 |
| RHED | ≤ 0.2 |
| RRES | 0.752 |
| RREN | 0.3 |
| RSEH | ≤ 0.2 |
| RGED | ≤ 0.2 |
| RRED | ≤ 0.2 |
| RHES | 0.962 |
| RSEP | ≤ 0.2 |
| RGEN | ≤ 0.2 |
| RGES | 0.554 |
| RSES | 0.902 |
| RHEN | 0.369 |
| TVWR | ≤ 0.2 |
| ANGP | ≤ 0.2 |
| NLAR | ≤ 0.2 |
| SREP | ≤ 0.2 |
| GNAS | ≤ 0.2 |
| RMES | 0.956 |
| RTED | ≤ 0.2 |
| RTEH | 0.208 |
| RIES | 0.93 |
| RMEP | ≤ 0.2 |
| RKEN | 0.351 |

| Variant | one-hybrid fitness for binding parS DNA |
| --- | --- |
| RKES | 0.899 |
| RIEN | 0.279 |
| RMED | ≤ 0.2 |
| RIEP | ≤ 0.2 |
| RTES | 0.985 |
| RKEP | ≤ 0.2 |
| SVCD | ≤ 0.2 |
| VPCS | ≤ 0.2 |
| QSKG | ≤ 0.2 |
| MNTS | ≤ 0.2 |
| SEHV | ≤ 0.2 |
| RLMV | ≤ 0.2 |
| TMAV | ≤ 0.2 |
| QAEE | ≤ 0.2 |
| RSDI | ≤ 0.2 |
| RMVC | 0.96 |
| RMVH | ≤ 0.2 |
| RMKC | 0.849 |
| RMVP | 0.206 |
| RMKQ | ≤ 0.2 |
| RMKF | 0.439 |
| EAIW | ≤ 0.2 |
| RITN | 0.409 |
| RSTH | 0.234 |

| Variant | one-hybrid fitness for binding parS DNA |
| --- | --- |
| RSTD | ≤ 0.2 |
| RKTH | ≤ 0.2 |
| RITS | 0.992 |
| RTTP | ≤ 0.2 |
| RSTS | 0.986 |
| RTTS | 0.943 |
| RKTD | ≤ 0.2 |
| RKTS | 0.815 |
| RTTH | 0.232 |
| RITH | 0.214 |
| IIGK | ≤ 0.2 |
| ENYG | ≤ 0.2 |
| PEAY | ≤ 0.2 |
| HKGC | ≤ 0.2 |
| KDVC | ≤ 0.2 |
| LAWM | ≤ 0.2 |
| IPRY | ≤ 0.2 |
| RFTH | ≤ 0.2 |
| RCTS | 0.984 |
| RHTN | 0.384 |
| RPTS | ≤ 0.2 |
| RFTP | ≤ 0.2 |
| RCTN | 0.475 |
| RLTH | 0.232 |

| Variant | one-hybrid fitness for binding parS DNA |
| --- | --- |
| RHTP | ≤ 0.2 |
| RFTS | 1.01 |
| RHTS | 0.893 |
| RLTS | 0.984 |
| RLTP | ≤ 0.2 |
| CLVL | ≤ 0.2 |
| FTSY | ≤ 0.2 |
| KNRS | ≤ 0.2 |
| LLFA | ≤ 0.2 |
| AVGG | ≤ 0.2 |
| AARP | ≤ 0.2 |
| SKSL | ≤ 0.2 |
| VMLN | ≤ 0.2 |
| SWPW | ≤ 0.2 |
| AGLI | ≤ 0.2 |
| MFAT | ≤ 0.2 |
| RMTN | 0.45 |
| RATS | 1 |
| RATH | 0.255 |
| RMTS | 0.975 |
| RATD | ≤ 0.2 |
| RMTD | 0.207 |
| RFKP | ≤ 0.2 |
| RFVQ | ≤ 0.2 |

| Variant | one-hybrid fitness for binding parS DNA |
| --- | --- |
| NFKT | ≤ 0.2 |
| RFVT | 0.614 |
| RFVP | ≤ 0.2 |
| RFKT | 0.902 |
| GMAG | ≤ 0.2 |
| DNQC | ≤ 0.2 |
| KSSE | ≤ 0.2 |
| PNYS | ≤ 0.2 |
| RTAN | 0.429 |
| RTFN | 0.436 |
| RTFD | ≤ 0.2 |
| RTFC | 0.986 |
| RTAC | 0.98 |
| RTAF | 0.256 |
| ITKL | ≤ 0.2 |
| KWHC | ≤ 0.2 |
| QGYA | ≤ 0.2 |
| RHMY | 0.383 |
| RIMM | 0.377 |
| RHMK | ≤ 0.2 |
| RIMG | 0.996 |
| RKMQ | ≤ 0.2 |
| RIMR | ≤ 0.2 |
| DFMG | ≤ 0.2 |

| Variant | one-hybrid fitness for binding parS DNA |
| --- | --- |
| RFMG | 0.864 |
| RHMG | 0.932 |
| RKMM | 0.283 |
| NFMG | ≤ 0.2 |
| RKMG | 0.951 |
| AATS | ≤ 0.2 |
| LNQW | ≤ 0.2 |
| ILSS | ≤ 0.2 |
| QYSS | ≤ 0.2 |
| QVQQ | ≤ 0.2 |
| YRRM | ≤ 0.2 |
| RRMM | ≤ 0.2 |
| RDMG | ≤ 0.2 |
| RAMG | 0.995 |
| RAMY | 0.435 |
| RSMG | 0.962 |
| RPMG | ≤ 0.2 |
| REMG | ≤ 0.2 |
| RSMR | ≤ 0.2 |
| RAMK | ≤ 0.2 |
| RCMG | 1.03 |
| RRMR | ≤ 0.2 |
| RRMG | 0.806 |
| LNGD | ≤ 0.2 |

| Variant | one-hybrid fitness for binding parS DNA |
| --- | --- |
| WSGR | ≤ 0.2 |
| IRPG | ≤ 0.2 |
| LHHS | ≤ 0.2 |
| PPPY | ≤ 0.2 |
| RMMQ | 0.215 |
| RMMG | 0.985 |
| RLMR | ≤ 0.2 |
| RMMH | ≤ 0.2 |
| RTMR | ≤ 0.2 |
| RTMK | ≤ 0.2 |
| RLMY | 0.49 |
| RTMG | 1 |
| RLMG | 1.02 |
| MPYE | ≤ 0.2 |
| MAAF | ≤ 0.2 |
| SSTQ | ≤ 0.2 |
| DFFS | ≤ 0.2 |
| VTNA | ≤ 0.2 |
| QCWG | ≤ 0.2 |
| SHRE | ≤ 0.2 |
| RRHI | ≤ 0.2 |
| TAII | ≤ 0.2 |
| LRVW | ≤ 0.2 |
| AKPV | ≤ 0.2 |

| Variant | one-hybrid fitness for binding parS DNA |
| --- | --- |
| QKYL | ≤ 0.2 |
| RMIG | 0.947 |
| RMIH | 0.223 |
| RMPL | ≤ 0.2 |
| RMIP | ≤ 0.2 |
| RMPY | 0.322 |
| RMPG | 0.775 |
| VWYT | ≤ 0.2 |
| HCQT | ≤ 0.2 |
| TAHC | ≤ 0.2 |
| RTKD | ≤ 0.2 |
| RTKS | 0.815 |
| RTKH | 0.439 |
| RTVN | 0.387 |
| RTVP | ≤ 0.2 |
| RTVS | 1 |
| PTHK | ≤ 0.2 |
| YTPL | ≤ 0.2 |
| RQDT | 0.768 |
| RQDM | 0.324 |
| RQSR | ≤ 0.2 |
| RQRK | ≤ 0.2 |
| RQRT | 0.849 |
| RQST | 0.916 |

| Variant | one-hybrid fitness for binding parS DNA |
| --- | --- |
| RQDY | 0.421 |
| RQRM | 0.349 |
| RQHT | 0.892 |
| RQHH | 0.292 |
| RQSM | 0.319 |
| RQHD | ≤ 0.2 |
| VPNM | ≤ 0.2 |
| PYKG | ≤ 0.2 |
| NCIC | ≤ 0.2 |
| LPKF | ≤ 0.2 |
| GQSM | ≤ 0.2 |
| WYTC | ≤ 0.2 |
| RQYK | ≤ 0.2 |
| RQNT | 0.889 |
| RQQR | ≤ 0.2 |
| RQYT | 0.847 |
| RQNQ | ≤ 0.2 |
| RQGH | 0.249 |
| RQQF | 0.28 |
| RQNE | ≤ 0.2 |
| RQGD | ≤ 0.2 |
| RQYM | 0.318 |
| RQQT | 0.895 |
| RQGT | 0.847 |

| Variant | one-hybrid fitness for binding parS DNA |
| --- | --- |
| NLLR | ≤ 0.2 |
| RPHV | ≤ 0.2 |
| WPRR | ≤ 0.2 |
| VTAC | ≤ 0.2 |
| DHDY | ≤ 0.2 |
| MGLM | ≤ 0.2 |
| DCQR | ≤ 0.2 |
| HLAT | ≤ 0.2 |
| RQLM | 0.301 |
| RQWT | 0.702 |
| RQCT | 0.846 |
| RQWR | ≤ 0.2 |
| RQCP | ≤ 0.2 |
| RQLT | 0.86 |
| RQWF | ≤ 0.2 |
| RQLR | ≤ 0.2 |
| RQCD | ≤ 0.2 |
| FMNC | ≤ 0.2 |
| QHYS | ≤ 0.2 |
| AARS | ≤ 0.2 |
| AYIV | ≤ 0.2 |
| GHTQ | ≤ 0.2 |
| WFQV | ≤ 0.2 |
| RDAG | ≤ 0.2 |

| Variant | one-hybrid fitness for binding parS DNA |
| --- | --- |
| REAG | ≤ 0.2 |
| RSAF | 0.266 |
| RCAG | 1.02 |
| RPAG | ≤ 0.2 |
| RSAG | 0.992 |
| RPEM | ≤ 0.2 |
| VMQS | ≤ 0.2 |
| RGMS | 0.672 |
| RGMC | 0.543 |
| RGMY | ≤ 0.2 |
| RGMG | 0.604 |
| RGMM | ≤ 0.2 |
| RGMD | ≤ 0.2 |
| RGMP | ≤ 0.2 |
| RGMQ | ≤ 0.2 |
| RGMN | ≤ 0.2 |
| PVHI | ≤ 0.2 |
| HKLN | ≤ 0.2 |
| WWDG | ≤ 0.2 |
| RNHR | ≤ 0.2 |
| DEPC | ≤ 0.2 |
| RVSG | 0.999 |
| RVNQ | ≤ 0.2 |
| RVSM | 0.347 |

| Variant | one-hybrid fitness for binding parS DNA |
| --- | --- |
| RVWH | ≤ 0.2 |
| RVDK | ≤ 0.2 |
| RVSR | ≤ 0.2 |
| RVNM | 0.324 |
| RVDG | 0.874 |
| RVDQ | ≤ 0.2 |
| RVNG | 0.992 |
| RVWP | ≤ 0.2 |
| RVWG | 0.982 |
| AQKQ | ≤ 0.2 |
| HTYC | ≤ 0.2 |
| VSWE | ≤ 0.2 |
| SPNG | ≤ 0.2 |
| LCPA | ≤ 0.2 |
| LGTD | ≤ 0.2 |
| MNAP | ≤ 0.2 |
| PHSE | ≤ 0.2 |
| DQES | ≤ 0.2 |
| NCWT | ≤ 0.2 |
| RCSE | ≤ 0.2 |
| MTTC | ≤ 0.2 |
| RVCG | 0.972 |
| RVHG | 1.03 |
| RVRM | 0.392 |

| Variant | one-hybrid fitness for binding parS DNA |
| --- | --- |
| RVHQ | ≤ 0.2 |
| RVYN | 0.46 |
| RVYP | 0.213 |
| RVYG | 1.02 |
| RVCF | 0.249 |
| RVRF | 0.266 |
| RVHK | ≤ 0.2 |
| RVCR | ≤ 0.2 |
| RVRG | 0.955 |
| MWSG | ≤ 0.2 |
| WLTK | ≤ 0.2 |
| SYTT | ≤ 0.2 |
| YPIF | ≤ 0.2 |
| ESYW | ≤ 0.2 |
| ARYC | ≤ 0.2 |
| RVLG | 0.992 |
| RVQF | 0.234 |
| RVQR | ≤ 0.2 |
| RVGK | ≤ 0.2 |
| RVLN | 0.423 |
| RVGG | 1.01 |
| RVQG | 0.999 |
| RVGR | ≤ 0.2 |
| RVLD | 0.245 |
